Test results reported in ChEMBL document CHEMBL1961873, “Compounds: GSK PKIS; Assays: Nanosyn kinase panel” (2012).

How the values were obtained:
[1] = target: Sphingosine kinase 1 (Homo sapiens) (UniProt Q9NYA1); conditions: at 1 µM;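 further: mean SPHK1 inhibition value reported from the GSK PKIS kinase panel screen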
[2] = target: T1, Sphingosine kinase 2 (Homo sapiens) (UniProt Q9NRA0); conditions: at 0.1 µM
T1 sequence (whole entry): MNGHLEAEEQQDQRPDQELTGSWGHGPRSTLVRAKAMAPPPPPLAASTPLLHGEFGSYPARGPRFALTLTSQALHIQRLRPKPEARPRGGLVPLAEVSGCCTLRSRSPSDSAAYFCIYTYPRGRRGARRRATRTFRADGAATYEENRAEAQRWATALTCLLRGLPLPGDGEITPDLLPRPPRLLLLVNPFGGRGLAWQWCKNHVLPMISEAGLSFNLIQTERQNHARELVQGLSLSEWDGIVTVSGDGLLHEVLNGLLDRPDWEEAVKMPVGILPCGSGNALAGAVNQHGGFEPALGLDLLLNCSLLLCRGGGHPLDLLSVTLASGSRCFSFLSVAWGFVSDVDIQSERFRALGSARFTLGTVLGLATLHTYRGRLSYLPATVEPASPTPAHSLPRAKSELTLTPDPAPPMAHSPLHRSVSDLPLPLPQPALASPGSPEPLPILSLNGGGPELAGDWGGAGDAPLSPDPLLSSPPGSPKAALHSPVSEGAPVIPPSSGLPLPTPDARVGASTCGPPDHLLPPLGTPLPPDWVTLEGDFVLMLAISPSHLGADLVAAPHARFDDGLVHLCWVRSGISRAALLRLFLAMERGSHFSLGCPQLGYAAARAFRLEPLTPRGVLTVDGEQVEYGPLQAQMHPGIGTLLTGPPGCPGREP

[3] = target: T1, Sphingosine kinase 2 (Homo sapiens); conditions: at 1 µM
[4] = target: Casein kinase II subunit alpha (Homo sapiens) (UniProt P68400); conditions: at 0.1 µM
[5] = target: Casein kinase II subunit alpha (Homo sapiens) (UniProt P68400); conditions: at 1 µM
[6] = target: T2, Inhibitor of nuclear factor kappa-B kinase subunit alpha (Homo sapiens) (UniProt O15111); conditions: at 0.1 µM
T2 sequence (whole entry): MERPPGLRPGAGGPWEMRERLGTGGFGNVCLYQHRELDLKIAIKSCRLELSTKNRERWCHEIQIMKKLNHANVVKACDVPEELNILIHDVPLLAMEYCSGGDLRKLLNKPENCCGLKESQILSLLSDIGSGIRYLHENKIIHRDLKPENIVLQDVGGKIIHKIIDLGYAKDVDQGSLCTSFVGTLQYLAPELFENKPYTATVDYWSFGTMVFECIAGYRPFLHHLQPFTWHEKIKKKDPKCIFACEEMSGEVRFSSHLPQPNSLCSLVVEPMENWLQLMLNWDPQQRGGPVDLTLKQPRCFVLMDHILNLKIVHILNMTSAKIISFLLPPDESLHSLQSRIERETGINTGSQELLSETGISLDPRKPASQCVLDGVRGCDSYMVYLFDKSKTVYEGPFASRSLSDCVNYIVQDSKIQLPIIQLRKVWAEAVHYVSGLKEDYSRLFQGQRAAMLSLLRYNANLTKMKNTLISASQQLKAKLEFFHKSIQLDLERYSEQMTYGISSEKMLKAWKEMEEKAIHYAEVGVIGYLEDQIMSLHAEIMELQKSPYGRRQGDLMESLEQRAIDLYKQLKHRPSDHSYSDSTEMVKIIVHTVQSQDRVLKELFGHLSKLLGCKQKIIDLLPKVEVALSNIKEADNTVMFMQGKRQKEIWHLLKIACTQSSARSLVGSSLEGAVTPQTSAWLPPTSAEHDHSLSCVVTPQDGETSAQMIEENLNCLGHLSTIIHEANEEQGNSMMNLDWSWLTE

[7] = target: T2, Inhibitor of nuclear factor kappa-B kinase subunit alpha (Homo sapiens); conditions: at 1 µM
[8] = target: T3, Inhibitor of nuclear factor kappa-B kinase subunit beta (Homo sapiens) (UniProt O14920); conditions: at 0.1 µM
T3 sequence (whole entry): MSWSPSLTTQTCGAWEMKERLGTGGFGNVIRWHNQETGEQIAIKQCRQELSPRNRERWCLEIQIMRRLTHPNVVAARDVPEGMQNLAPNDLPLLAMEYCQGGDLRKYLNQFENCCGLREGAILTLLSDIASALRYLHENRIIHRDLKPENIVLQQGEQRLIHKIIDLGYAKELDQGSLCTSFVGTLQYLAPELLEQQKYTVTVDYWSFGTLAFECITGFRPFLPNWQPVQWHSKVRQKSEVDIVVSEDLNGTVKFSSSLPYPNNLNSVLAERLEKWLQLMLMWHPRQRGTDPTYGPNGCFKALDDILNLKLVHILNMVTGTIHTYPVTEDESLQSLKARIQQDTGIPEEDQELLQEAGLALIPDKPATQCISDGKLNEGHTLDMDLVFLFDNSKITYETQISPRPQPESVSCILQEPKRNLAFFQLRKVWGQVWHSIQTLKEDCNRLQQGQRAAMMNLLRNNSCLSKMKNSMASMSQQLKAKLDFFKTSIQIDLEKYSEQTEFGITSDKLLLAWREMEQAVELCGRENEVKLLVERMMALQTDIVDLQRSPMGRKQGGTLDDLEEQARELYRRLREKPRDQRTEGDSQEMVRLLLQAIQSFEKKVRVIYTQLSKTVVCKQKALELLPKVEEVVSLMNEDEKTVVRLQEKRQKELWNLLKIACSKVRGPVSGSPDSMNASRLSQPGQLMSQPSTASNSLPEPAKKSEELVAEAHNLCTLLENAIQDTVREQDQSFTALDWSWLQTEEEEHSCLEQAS

[9] = target: T3, Inhibitor of nuclear factor kappa-B kinase subunit beta (Homo sapiens); conditions: at 1 µM
[10] = target: T4, Inhibitor of nuclear factor kappa-B kinase subunit epsilon (Homo sapiens) (UniProt Q14164); conditions: at 0.1 µM
T4 sequence (whole entry): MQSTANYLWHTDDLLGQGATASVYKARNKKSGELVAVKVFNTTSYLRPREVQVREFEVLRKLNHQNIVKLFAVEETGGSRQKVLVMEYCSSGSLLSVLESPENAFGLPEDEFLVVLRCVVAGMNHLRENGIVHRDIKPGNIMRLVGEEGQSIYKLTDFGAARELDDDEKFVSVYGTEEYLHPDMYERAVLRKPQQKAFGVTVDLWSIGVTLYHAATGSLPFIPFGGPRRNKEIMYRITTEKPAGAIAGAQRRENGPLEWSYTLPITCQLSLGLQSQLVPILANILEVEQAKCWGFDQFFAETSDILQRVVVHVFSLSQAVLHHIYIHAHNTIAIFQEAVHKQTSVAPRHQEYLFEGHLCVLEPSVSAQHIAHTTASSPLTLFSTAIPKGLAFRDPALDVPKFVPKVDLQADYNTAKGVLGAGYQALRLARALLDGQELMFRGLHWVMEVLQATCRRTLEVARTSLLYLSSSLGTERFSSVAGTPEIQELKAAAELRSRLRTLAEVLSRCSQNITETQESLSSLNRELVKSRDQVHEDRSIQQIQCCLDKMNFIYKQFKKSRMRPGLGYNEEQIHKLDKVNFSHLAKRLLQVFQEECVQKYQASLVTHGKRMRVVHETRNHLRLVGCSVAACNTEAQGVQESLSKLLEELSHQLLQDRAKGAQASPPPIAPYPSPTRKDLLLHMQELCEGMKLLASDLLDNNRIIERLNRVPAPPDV

[11] = target: T4, Inhibitor of nuclear factor kappa-B kinase subunit epsilon (Homo sapiens); conditions: at 1 µM
[12] = target: T5, Serine/threonine-protein kinase Nek1 (Homo sapiens) (UniProt Q96PY6); conditions: at 0.1 µM
T5 sequence (whole entry): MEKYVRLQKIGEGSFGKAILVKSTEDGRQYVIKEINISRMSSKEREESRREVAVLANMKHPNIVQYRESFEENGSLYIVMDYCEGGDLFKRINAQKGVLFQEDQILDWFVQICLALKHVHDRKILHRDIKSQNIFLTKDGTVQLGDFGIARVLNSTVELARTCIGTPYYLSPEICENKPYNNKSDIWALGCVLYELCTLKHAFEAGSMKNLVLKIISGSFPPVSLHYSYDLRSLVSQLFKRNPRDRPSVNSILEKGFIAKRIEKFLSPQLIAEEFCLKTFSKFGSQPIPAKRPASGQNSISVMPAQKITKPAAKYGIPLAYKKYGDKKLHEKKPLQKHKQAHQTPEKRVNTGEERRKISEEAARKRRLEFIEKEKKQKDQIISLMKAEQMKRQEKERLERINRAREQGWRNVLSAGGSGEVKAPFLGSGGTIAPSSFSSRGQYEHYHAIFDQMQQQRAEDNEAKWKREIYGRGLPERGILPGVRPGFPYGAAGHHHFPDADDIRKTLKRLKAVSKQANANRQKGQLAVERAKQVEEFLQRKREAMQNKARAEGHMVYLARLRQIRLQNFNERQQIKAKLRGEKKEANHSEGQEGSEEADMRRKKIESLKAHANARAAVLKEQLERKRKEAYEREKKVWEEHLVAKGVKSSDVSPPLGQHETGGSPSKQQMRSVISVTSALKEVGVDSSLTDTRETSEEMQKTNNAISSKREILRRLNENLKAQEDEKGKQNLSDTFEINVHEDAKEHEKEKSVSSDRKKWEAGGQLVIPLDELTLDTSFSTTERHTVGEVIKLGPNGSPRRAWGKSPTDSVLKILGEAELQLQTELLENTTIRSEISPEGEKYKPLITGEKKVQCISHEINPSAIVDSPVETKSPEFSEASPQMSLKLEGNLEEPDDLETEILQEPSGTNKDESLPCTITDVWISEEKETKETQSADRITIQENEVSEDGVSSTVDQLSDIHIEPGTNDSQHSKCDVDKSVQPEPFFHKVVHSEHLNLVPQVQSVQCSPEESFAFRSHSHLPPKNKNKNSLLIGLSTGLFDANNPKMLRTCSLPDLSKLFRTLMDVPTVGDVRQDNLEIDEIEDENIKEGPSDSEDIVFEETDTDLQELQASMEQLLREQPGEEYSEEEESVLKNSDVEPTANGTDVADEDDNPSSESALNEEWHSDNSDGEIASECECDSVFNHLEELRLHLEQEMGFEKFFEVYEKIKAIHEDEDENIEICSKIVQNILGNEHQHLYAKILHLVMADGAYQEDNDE

[13] = target: T5, Serine/threonine-protein kinase Nek1 (Homo sapiens); conditions: at 1 µM
[14] = target: T6, Serine/threonine-protein kinase Nek2 (Homo sapiens) (UniProt P51955); conditions: at 0.1 µM
T6 sequence (whole entry): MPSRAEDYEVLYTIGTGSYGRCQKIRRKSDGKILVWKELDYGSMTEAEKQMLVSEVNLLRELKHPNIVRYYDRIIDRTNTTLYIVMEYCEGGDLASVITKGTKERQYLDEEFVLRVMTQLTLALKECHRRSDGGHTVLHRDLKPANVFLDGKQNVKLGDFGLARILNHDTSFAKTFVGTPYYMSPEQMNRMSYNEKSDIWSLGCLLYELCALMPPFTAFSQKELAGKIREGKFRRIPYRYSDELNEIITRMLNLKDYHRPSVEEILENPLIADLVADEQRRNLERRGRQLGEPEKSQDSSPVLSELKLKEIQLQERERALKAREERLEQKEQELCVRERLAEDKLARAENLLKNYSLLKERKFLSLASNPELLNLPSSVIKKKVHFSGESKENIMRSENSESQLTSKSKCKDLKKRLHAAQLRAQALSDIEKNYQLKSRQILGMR

[15] = target: T6, Serine/threonine-protein kinase Nek2 (Homo sapiens); conditions: at 1 µM
[16] = target: Serine/threonine-protein kinase Nek6 (Homo sapiens) (UniProt Q9HC98); conditions: at 0.1 µM
[17] = target: Serine/threonine-protein kinase Nek6 (Homo sapiens) (UniProt Q9HC98); conditions: at 1 µM
[18] = target: Serine/threonine-protein kinase Nek7 (Homo sapiens) (UniProt Q8TDX7); conditions: at 0.1 µM
[19] = target: Serine/threonine-protein kinase Nek7 (Homo sapiens) (UniProt Q8TDX7); conditions: at 1 µM
[20] = target: T7, Serine/threonine-protein kinase Nek9 (Homo sapiens) (UniProt Q8TD19); conditions: at 0.1 µM;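 further: reported value is the mean percent inhibition of NEK9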
T7 sequence (whole entry): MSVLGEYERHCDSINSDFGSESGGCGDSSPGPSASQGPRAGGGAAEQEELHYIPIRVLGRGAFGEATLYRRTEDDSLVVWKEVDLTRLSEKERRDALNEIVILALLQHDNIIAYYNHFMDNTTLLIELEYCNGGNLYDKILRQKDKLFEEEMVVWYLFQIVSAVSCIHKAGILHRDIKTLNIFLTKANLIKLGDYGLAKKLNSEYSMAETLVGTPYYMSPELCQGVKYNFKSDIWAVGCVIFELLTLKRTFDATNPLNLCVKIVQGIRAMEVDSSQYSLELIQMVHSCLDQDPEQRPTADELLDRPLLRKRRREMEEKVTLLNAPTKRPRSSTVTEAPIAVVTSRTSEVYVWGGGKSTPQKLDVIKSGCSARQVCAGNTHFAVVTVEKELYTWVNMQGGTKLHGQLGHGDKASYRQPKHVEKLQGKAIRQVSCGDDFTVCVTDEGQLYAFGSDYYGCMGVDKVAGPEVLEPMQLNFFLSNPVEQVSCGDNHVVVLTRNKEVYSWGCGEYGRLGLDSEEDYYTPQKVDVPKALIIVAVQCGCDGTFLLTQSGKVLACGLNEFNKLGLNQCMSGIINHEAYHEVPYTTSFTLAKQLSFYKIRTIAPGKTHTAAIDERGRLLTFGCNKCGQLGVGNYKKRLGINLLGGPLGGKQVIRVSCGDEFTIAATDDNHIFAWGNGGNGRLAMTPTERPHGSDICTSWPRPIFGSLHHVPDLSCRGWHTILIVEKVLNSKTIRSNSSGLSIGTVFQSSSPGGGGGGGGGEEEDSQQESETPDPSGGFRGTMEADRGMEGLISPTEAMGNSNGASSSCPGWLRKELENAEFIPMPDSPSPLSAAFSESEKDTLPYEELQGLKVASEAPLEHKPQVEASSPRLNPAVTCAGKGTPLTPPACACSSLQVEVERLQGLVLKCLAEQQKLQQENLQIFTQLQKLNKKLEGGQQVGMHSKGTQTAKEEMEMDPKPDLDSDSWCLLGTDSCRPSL

Sphingosine kinase 1 (Homo sapiens), sequence (Q9NYA1 whole entry): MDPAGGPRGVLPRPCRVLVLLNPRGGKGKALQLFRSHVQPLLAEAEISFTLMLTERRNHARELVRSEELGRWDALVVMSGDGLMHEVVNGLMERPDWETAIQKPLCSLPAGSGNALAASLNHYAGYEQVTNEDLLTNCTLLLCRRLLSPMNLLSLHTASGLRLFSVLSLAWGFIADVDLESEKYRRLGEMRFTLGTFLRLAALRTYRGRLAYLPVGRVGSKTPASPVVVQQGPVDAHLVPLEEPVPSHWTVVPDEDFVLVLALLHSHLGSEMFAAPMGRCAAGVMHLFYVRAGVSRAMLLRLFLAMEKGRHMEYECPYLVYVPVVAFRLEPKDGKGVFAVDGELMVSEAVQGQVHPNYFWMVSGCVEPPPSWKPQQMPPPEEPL
Serine/threonine-protein kinase Nek7 (Homo sapiens), sequence (Q8TDX7 whole entry, looked up): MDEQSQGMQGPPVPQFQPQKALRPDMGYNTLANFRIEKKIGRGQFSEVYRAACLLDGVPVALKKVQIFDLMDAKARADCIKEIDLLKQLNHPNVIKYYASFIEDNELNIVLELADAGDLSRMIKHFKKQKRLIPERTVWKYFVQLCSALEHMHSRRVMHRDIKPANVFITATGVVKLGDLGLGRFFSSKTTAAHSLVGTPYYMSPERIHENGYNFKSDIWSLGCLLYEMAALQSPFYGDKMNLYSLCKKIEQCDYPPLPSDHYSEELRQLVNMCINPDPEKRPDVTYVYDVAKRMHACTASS
Casein kinase II subunit alpha (Homo sapiens), sequence (P68400 whole entry, looked up): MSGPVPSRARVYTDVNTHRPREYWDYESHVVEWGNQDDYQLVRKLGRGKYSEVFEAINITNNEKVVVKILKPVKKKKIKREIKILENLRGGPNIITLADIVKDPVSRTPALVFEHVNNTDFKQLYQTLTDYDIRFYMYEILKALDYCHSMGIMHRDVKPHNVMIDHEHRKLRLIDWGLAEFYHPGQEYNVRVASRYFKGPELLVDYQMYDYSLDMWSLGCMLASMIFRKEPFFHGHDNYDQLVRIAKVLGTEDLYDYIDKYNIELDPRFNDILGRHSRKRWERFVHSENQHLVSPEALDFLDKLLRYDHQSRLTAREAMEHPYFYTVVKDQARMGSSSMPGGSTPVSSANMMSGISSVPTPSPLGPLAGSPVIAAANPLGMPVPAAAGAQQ
Serine/threonine-protein kinase Nek6 (Homo sapiens), sequence (Q9HC98 whole entry): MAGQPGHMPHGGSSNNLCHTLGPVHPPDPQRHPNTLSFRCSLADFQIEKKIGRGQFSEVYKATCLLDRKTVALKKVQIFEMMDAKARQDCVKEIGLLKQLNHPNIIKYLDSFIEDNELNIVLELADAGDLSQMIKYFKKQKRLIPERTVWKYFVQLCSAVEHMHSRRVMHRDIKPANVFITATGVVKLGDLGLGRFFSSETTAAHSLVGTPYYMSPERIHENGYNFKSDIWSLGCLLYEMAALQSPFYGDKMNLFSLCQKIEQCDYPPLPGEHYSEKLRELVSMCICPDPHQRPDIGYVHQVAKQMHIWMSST

SMILES	inhibition [1]	inhibition [2]	inhibition [3]	inhibition [4]	inhibition [5]	inhibition [6]	inhibition [7]	inhibition [8]	inhibition [9]	inhibition [10]	inhibition [11]	inhibition [12]	inhibition [13]	inhibition [14]	inhibition [15]	inhibition [16]	inhibition [17]	inhibition [18]	inhibition [19]	inhibition [20]
Nc1nc(-c2ccccn2)c(-c2ccc3ncccc3n2)s1	-3.49%	-0.63%	-3.19%	2.62%	10.1%	4.74%	9.42%	4.18%	4.54%	3.83%	5.46%	2.32%	4.91%	3.61%	2.7%	3.95%	1.16%	3.03%	2.77%	6.33%
NC(=O)c1cccc(Nc2nccc(Nc3cccc4[nH]ncc34)n2)c1	-1.98%	-0.9%	0.58%	-0.25%	3.56%	7.29%	41%	-0.17%	17.4%	-3.38%	21.4%	0.79%	8.86%	-3.63%	-1.96%	-4.36%	-2.96%	-1.67%	-3.47%	-0.63%
NS(=O)(=O)c1ccc(N/N=C2\C(=O)Nc3ccc(C(=O)NCCc4c[nH]cn4)cc32)cc1	-1.01%	1.57%	0.18%	6.03%	18.6%	10.2%	13%	4.11%	3.92%	7.82%	19%	2.19%	-1.06%	5.57%	5.42%	3.45%	1.65%	4.83%	7.05%	10.2%
